Data: the supplement of paper PMC11417369
± gives the standard deviation of the averaged measurements. Over roughly 25,000 sequences, “ln(normalized median fluorescence intensity)” has its median near 7.9; the highest 2% begin near 11. The list comes from a sample in which the highest values are over-represented; it also holds similar and randomly drawn sequences.

test system: PfAP2-I AP2 domain 3 (GST-tagged); assay: gcPBM binding intensity (ln(normalized median fluorescence intensity)); higher = stronger DNA binding
How it was run: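 Binding of GST-tagged P. falciparum DNA-binding domains, expressed in E. coli and used at about 25 μg on average, was carried out for 1 h in 1× PBS containing 1% milk, 0.2 mg/ml BSA, 0.5% salmon testes DNA and 0.03% Triton X-100. The target was an Agilent 4 × 180k array of primer-extended double-stranded 36-bp intergenic genomic probes plus negative controls, read with Alexa488 anti-GST antibody at 488 nm. Binding intensity is the highest Masliner-normalised natural-log median intensity across replicate spots of either probe orientation.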

Row | Sequence | gcPBM binding intensity (ln)
1 | TAATAATTTATAATAGTGCATTTGATTTTAAAAATA | 9.81 ± 0.51
2 | TTGTTCTTTTTTTTTTTATTTTTTAATTTGAAAAGA [CACACA_negctrl_site209] | 7.72 ± 0.5
3 | ATATTATATTTCTTTTGTACATATTATATAATATAT [XGTACX_site7198] | 8.1 ± 0.56
4 | TTTTTTTTTTTTTTTACACACTGCATACAAGAAAAA [CACACA_site5642] | 8.54 ± 0.66
5 | AAAAAAAAAAAAAAAGTGCATTAATAAATTTTAATA | 11.5 ± 0.61
6 | TTAAAAAATATATGCGTGCACTAATATTTCATATGC | 11.5 ± 0.2
7 | TATGAATGGTTAAGTACACACATATTAATATAGGTA [CACACA_site7606] | 7.79 ± 0.49
8 | AAATGAATATTCATAGTGCAATATATAAATGAAAAT | 11 ± 0.38
9 | ATATCATTTTCCTGCACACATAAATTTATATAATAT [CACACA_site1048] | 9.45 ± 0.38
10 | TATAAATTTATAAATAGTACATATATTTATATATAT [XGTACX_site6433] | 8.12 ± 0.64
11 | ATATTTTATTATATAGGTACACATAATTTCATGTAA [XGTACX_site415] | 7.83 ± 0.52
12 | AATGCTATCATTAATGCACACATTTAAAATTAATAT [CACACA_site3548] | 11 ± 0.55
13 | ATGTCTATAATAAGAACACACATATATTTAATTTAA [CACACA_site7394] | 7.64 ± 0.44
14 | AAATGAAATAAAATCATATATTTATAATTATTATAA [TGCATGCA_negctrl_site612] | 7.27 ± 0.41
15 | ATATAATATCTGTATACACACATATTATATAATATT [CACACA_site5940] | 7.86 ± 0.51
16 | GTAATTAAAATATATACACACAAAGGCTATTAAATA [CACACA_site1011] | 7.68 ± 0.52
17 | TAATAACTACAAAAAAAAAAGAAAAATAGAAAAAGG [CACACA_negctrl_site1102] | 7.75 ± 0.67
18 | TATTATATTGTTCATTTACACTTTCATTTTAAAAAA [CACACA_negctrl_site260] | 8.05 ± 0.54
19 | AGTACATTTTTTTTAATAGGAAAAAAAATATTTATT [TGCATGCA_negctrl_site575] | 7.66 ± 0.57
20 | GTTCCAGGCATTCGTGCGCACAAATAGAAACAATTA [GTGCAC_site9824] | 11.15 ± 0.035
21 | TGTAATAATTATTGCACGCACACAAAAACCTATAGA [CACACA_site2932] | 10.8 ± 0.88
22 | TCATTTTAATTAAAAGTGCAAAAAATAATATAACTA [GTGCAC_site9968] | 9.9 ± 0.18
23 | AGAAACCTTGTTAGTTAGCATATATATATATATATA [CACACA_negctrl_site372] | 9.46 ± 0.46
24 | TATAATAATATAATGGTGCATGTATATAACCATATA | 9.21 ± 0.14
25 | AAATAAAATAATAAAACATGCAAAAATAATGATTTA [TGCATGCA_site415] | 7.71 ± 0.76
26 | TAGGGATTATACCACACACACATACACATAAATATA [CACACA_site3178] | 7.86 ± 0.32

Row | Sequence | gcPBM binding intensity (ln)
27 | CCCATGCATTTTTGCACACACATATATTTATAAATA [CACACA_site6785] | 9.75 ± 0.17
28 | ATAAAAAAAAATATTTGTACACATATTTATATATTA [XGTACX_site8147] | 7.63 ± 0.36
29 | ATAAAGAATATAAATACACACTTAAATATATATTAT [CACACA_site6071] | 7.64 ± 0.44
30 | TTTATATCATTACAAGTGCATATCATCATAAATTCT [GTGCAC_site9878] | 8.81 ± 0.3
31 | AAAAATAATGCACATATATATAATATGTATATGTAT [CACACA_negctrl_site443] | 11 ± 0.6
32 | ATATATTTTTATATAGTGCAAGTAATAAAAAGGAAT | 10.04 ± 0.099
33 | TATATATATATATGTGCACACATAATAAAAAAAAAA [CACACA_site3830] | 10.55 ± 0.035
34 | TATTTTTATTTATAACGTACGAAAAATGTATATAAT [XGTACX_site703] | 7.96 ± 0.35
35 | ACAATAAATATGTGGTTGCACTTATAATATATTTAT | 8.66 ± 0.4
36 | ATAATAAAAATAAGAGAATAAAAATGCAATTTAATG [CACACA_negctrl_site878] | 7.95 ± 0.47
37 | TTATAAATAAAAAGAGTGCAATTATAAATATATATA | 10.1 ± 0.23
38 | TAGATTATTATACTAGTGCAAATTATTTAAGAAAAA | 10 ± 0.34
39 | TAGCTTATTAATATCATACACACATAGATATATTTA [CACACA_site3105] | 7.5 ± 0.54
40 | ATAATTATTAATATAGTGCATTGGCATAATAATATA [GTGCAC_site9810] | 9.89 ± 0.2
41 | TTAATATATTATCTGGTGCATAAACACGTTATACCT | 11.3 ± 0.64
42 | ATTTATAATATTCAAGTGCATATATATTTTTTACTT | 9.57 ± 0.14
43 | TCCTTTATTTTTAAAGTGCATATACATGTACATTAT [GTGCAC_site9445] | 9.675 ± 0.078
44 | TATTAATTTCTTTTTTCTCATCACTTTCAAAATGAA [CACACA_negctrl_site1055] | 7.9 ± 0.47
45 | TATTAATTATATTTATGTACATAATCATATTATTAT [XGTACX_site7938] | 7.66 ± 0.39
46 | TTGTATTCATATGGTTGTACATATTAAAAGTTCTAA [XGTACX_site7255] | 7.73 ± 0.31
47 | AGAATTTTATTATATTGTACTTTTTATAAACCTTGT [XGTACX_site7495] | 7.7 ± 0.71
48 | TATTTTACATCTTCTCACATTTTATCACTTTTTAAA [CACACA_negctrl_site330] | 8.08 ± 0.45
49 | TATGTATTAATGAGAACATGCAAAATAATAAACAAT [TGCATGCA_site362] | 8.45 ± 0.59
50 | TATTTATGCACGCGTGCACACACATATGAAAAAAGG [CACACA_site9090] | 11.1 ± 0.59
51 | ATATATTTTTAAAAAAATTAAGAATTTTACATCTCC [CACACA_negctrl_site1450] | 7.59 ± 0.65
52 | CAACCATTTGTAGGTAAACACACATTATTATTAATA [CACACA_site8842] | 7.47 ± 0.46

Row | Sequence | gcPBM binding intensity (ln)
53 | TATAAGTTGATATATACACACATATATAAATATGTA [CACACA_site7526] | 7.4 ± 0.4
54 | ATATATTGCACTTTTTGTACATAATGAAAAATTTTT [XGTACX_site8223] | 11.5 ± 1
55 | GATATAGATATTAATTGTACATATTATTTATTGTTA [XGTACX_site846] | 7.62 ± 0.36
56 | AAAAAAAAAATTTTCGTGCACATAAGAAAATTTAAA [GTGCAC_site9788] | 10.3 ± 0.16
57 | AAGTTATATTTGTGTACACATAATTTTATACTAATA [CACACA_site5553] | 8.82 ± 0.33
58 | TATTTTAAAGAGAAAACATGCATTATATAGAACATT [TGCATGCA_site328] | 7.93 ± 1
59 | GGTCTTCTTAATATACTGCACTGTATACGTATATAA | 11 ± 0.61
60 | TGTTATATGTTCAAATGTACAAATCATATACATGTT [XGTACX_site3192] | 7.5 ± 0.65
61 | TACTATTATAAATATGTGCACTTCAATAATATACTA | 10.4 ± 0.11
62 | TATTAATGATAAGAATATTTTATATGATACATGCAT [CACACA_negctrl_site923] | 7.46 ± 0.68
63 | TAAAAAATTAATAAAGTGCATAAATATTACAATATT | 10.3 ± 0.4
64 | AAAGAAATAAGGTGCACACATATACATATATATATA [CACACA_site429] | 10.3 ± 0.29
65 | AAAAAATATAATAATTGTACACATGCACACACAAAT [XGTACX_site1563] | 8.25 ± 0.48
66 | GATATACAATTTAAGTGTACTATAATAAAATATATA [XGTACX_site3013] | 7.79 ± 0.071
67 | TAGAATGTATGTAGTGCACACCTCTATAATATATTA [CACACA_site1873] | 11.3 ± 0.6
68 | AATATTATAAATGATACACACTTAAAATACACGCAC [CACACA_site7305] | 8.71 ± 0.22
69 | AAAAGGGAAATAAAATAAAAAAAGAAACATATATAG [CACACA_negctrl_site455] | 7.72 ± 0.76
70 | AAAATAAAATAAAAGTGTACGTTTTAAGAACATTGA [XGTACX_site2382] | 7.76 ± 0.48
71 | TCAGATCCATAGAAGGTGCAAATAACAAAAATACAA [GTGCAC_site9610] | 11 ± 0.43
72 | TTATGTTCATTATATGCACACATATATATAAATGTA [CACACA_site8947] | 9.11 ± 0.071
73 | AAATGTGCATTATGTTGTACAGTCGAAATTTTTTTT [XGTACX_site3812] | 11.1 ± 0.62
74 | TTATAAAAGACAAAAGTGCATATATACATATGTATA | 9.49 ± 0.21
75 | TTATTAAATATAAATATGTATCTTTTATGTTATATT [CACACA_negctrl_site306] | 7.29 ± 0.44
76 | TACCCTTGCATGTAGGTGCAATTTTTTTTTTTTTTT | 10.6 ± 0.35
77 | AAAAAAAAAAAATTATGTACATATTATATATAATGG [XGTACX_site2885] | 7.77 ± 0.45
78 | AATTAATGGCTAAAGGTGCACAATATATATATTACA | 11.3 ± 0.19

Row | Sequence | gcPBM binding intensity (ln)
79 | AAATCGTGTACATTGACACACATAATTTTTTTTATA [CACACA_site2463] | 8.09 ± 0.38
80 | TATAAATTTATACCAGTGCATTTTGAAATATATATA | 9.47 ± 0.057
81 | TTTTATTGTTGTTATACACACCATATAAAATATTTC [CACACA_site4983] | 7.92 ± 0.6
82 | AACAAAATAAAAAGTAATCTTATTTATTAAAATTTT [CACACA_negctrl_site419] | 7.25 ± 0.43
83 | GGTATATTAAAATAGGTGCATAAAACTAAGAGAAAA [GTGCAC_site9781] | 11.3 ± 0.54
84 | ATAATTATATGGCTAGCACACAATAAATAATTATAT [CACACA_site3815] | 7.92 ± 0.42
85 | CTTGTGCTTTATAGGGTGCACATTTTGTTTTGGTAA [GTGCAC_site9899] | 11 ± 0.46
86 | TTAATAATTAATTATAGTACACATTTATATTAATAA [XGTACX_site190] | 7.915 ± 0.064
87 | AAGGCATGACTATCTGCACACATAAAAATAAGAAAT [CACACA_site8180] | 8.62 ± 0.39
88 | AAAAAAAATTATGAAGTGCATTAGTGAATTTGATTG | 10.9 ± 0.3
89 | TATAGGTATATATAAGTGCAATATATATGTATATAC [GTGCAC_site9427] | 10.9 ± 0.41
90 | CCGTACAATTTTGTCACACATAAAATACTTATGTAT [CACACA_site4871] | 7.66 ± 0.51
91 | ATGAATAAATGAACATGTACATATATATATATATTA [XGTACX_site5005] | 7.76 ± 0.47
92 | AATAATATTTATTTTTGTACATATGTGCATTATAAA [XGTACX_site3682] | 11 ± 0.98
93 | TTTAATTTGATAGACACATGCACACGTGCAATACTT [TGCATGCA_site777] | 10.95 ± 0.021
94 | TTTATTCCAGTATTCACACACGAATAACCACATAAC [CACACA_site5104] | 7.93 ± 0.42
95 | AGGGAAAAAAAAAAAGTGCATTTGTATTAAATGAAT | 9.9 ± 0.028
96 | TTATTATTATTACTAGTGCATTAATTATATATGTAA | 11.6 ± 0.49
97 | ATAAATCCATGGGTAGTGCGCATTTTTTTTTTTTTT [GTGCAC_site9732] | 9.09 ± 0.41
98 | AATGACATTCTTACACGTACAAAATAAAAAATAAAA [XGTACX_site6932] | 7.89 ± 0.59
99 | TATATTATTAATTAAGCACACATTATTTTTATAATA [CACACA_site3982] | 8.54 ± 0.3
100 | TTAAAAGTAAGCAAAGTGCATATAACAAAAGTAAAG | 10.01 ± 0.092
101 | TTTTGTACAAAAATAATGCACACTATATCAAGTTTT [CACACA_site3595] | 11 ± 0.51
